PubChem BioAssay
Calls of active or inactive are those of the source. Unless noted, how the calls were made is not given here.

What was measured:
[1] = tested on: Wnt5a (protein binding on small-molecule microarray); experiment: Wnt5a binders on small-molecule microarray, primary screen, biophysical, 635/667 nm fluorescence (AID 1142); conditions: 635 nm fluorescence, higher = more signal;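 further: fluorescence read at 667 nm with signal to noise per printed feature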
[2] = cell viability in Huh7 cells, primary screen, cytotoxicity control for HCV replication inhibitor project, CellTiter-Glo luminescence, basal, 48 h (AID 1143); conditions: Huh7 HCV replicon, higher = more signal, called active from +8 up or from −8 down;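 further: Huh7 hepatoma cells carrying a hepatitis C replication reporter with no stimulus; test concentration not given here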
[3] = P. aeruginosa biofilm formation inhibitors, primary screen, PAO1 strain, BacTiter-Glo luminescence, LB-PBS (AID 1144); conditions: 12 h, higher = more signal
[4] = CREB reporter modulators without forskolin, primary screen, cell-based, PC12, CRE-LacZ reporter, unstimulated (AID 1145); conditions: no forskolin, luminescence, 4.5 h, higher = more signal, called active from +8 up or from −8 down
[5] = CREB reporter modulators under forskolin, primary screen, cell-based, PC12, CRE-LacZ reporter, forskolin-stimulated (AID 1146); conditions: luminescence, 4.5 h, higher = more signal, called active from +8 up or from −8 down;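 further: PC12 cells with 6xCRE LacZ reporter stimulated by forskolin 10 µM; beta-galactosidase reporter signal reflecting CREB driven transcription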
[6] = molecular target: Streptavidin (Streptomyces avidinii) (UniProt P22629); experiment: streptavidin binders on small-molecule microarray, primary screen, artefact control for SMM compound annotation, biophysical, 635/667 nm fluorescence (AID 1147); conditions: streptavidin binding, higher = more signal;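 further: signal reflects streptavidin binding to arrayed compounds as a control protein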
Streptavidin (Streptomyces avidinii), sequence (P22629 whole entry, looked up): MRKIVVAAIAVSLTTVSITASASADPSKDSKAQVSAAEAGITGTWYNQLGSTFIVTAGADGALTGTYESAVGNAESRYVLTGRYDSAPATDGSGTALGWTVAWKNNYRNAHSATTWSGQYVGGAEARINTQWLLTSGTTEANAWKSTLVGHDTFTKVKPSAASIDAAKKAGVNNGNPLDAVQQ

[7] = small-molecule binders of probe aInhba, primary screen, biochemical, small-molecule microarray, 635/667 nm fluorescence (AID 1148); conditions: higher = more signal;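 further: score merges 667nm spot fluorescence with signal-to-noise for antibody binding to printed compounds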
Torsin-1A (Homo sapiens) [8] = molecular target: Torsin-1A (Homo sapiens) (UniProt O14656); experiment: torsin A binders from cell lysate, primary screen, small-molecule microarray, wild-type, 635/667 nm (AID 1149); conditions: COS7 hTOR1A-WT lysate, 635 nm fluorescence, higher = more signal
Torsin-1A (Homo sapiens), sequence (O14656 whole entry, looked up): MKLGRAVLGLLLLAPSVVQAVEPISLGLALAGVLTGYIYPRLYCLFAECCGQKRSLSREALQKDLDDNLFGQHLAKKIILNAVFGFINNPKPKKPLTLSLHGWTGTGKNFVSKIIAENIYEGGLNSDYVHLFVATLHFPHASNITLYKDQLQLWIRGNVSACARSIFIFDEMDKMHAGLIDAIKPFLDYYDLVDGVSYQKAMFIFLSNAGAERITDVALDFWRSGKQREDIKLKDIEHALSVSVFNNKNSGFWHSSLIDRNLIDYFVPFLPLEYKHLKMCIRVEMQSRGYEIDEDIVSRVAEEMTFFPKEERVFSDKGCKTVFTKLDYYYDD

Torsin-1A (Homo sapiens) [9] = molecular target: Torsin-1A (Homo sapiens) (UniProt O14656); experiment: small-molecule binders of mutant TOR1A in lysate, primary screen, cell lysate, small-molecule microarray, COS7 lysate, 635/667 nm fluorescence (AID 1150); conditions: COS7 hTOR1A mutant lysate, 635 nm fluorescence, higher = more signal;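 further: score pools 667 nm emission and signal to noise measuring lysate protein binding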
[10] = tested on: Sonic hedgehog protein (Shh); experiment: small-molecule binders of Shh protein, primary screen, biochemical, small-molecule microarray, 635/667 nm fluorescence (AID 1151); conditions: small-molecule microarray binding, 635 nm fluorescence; higher = more signal;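 further: Shh protein binding to compounds spotted on small-molecule microarray slides; score combines spot fluorescence intensity with signal-to-noise across triplicate slides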
[11] = E. coli DRC41 culture turbidity changes, primary screen, E. coli filamentation inducer project, strain DRC41, OD650, 48 h (AID 1152);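 further: E. coli MC1000 strain DRC41 lacking acrAB efflux pump and sulA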; conditions: E. coli DRC41 (acrAB sulA), higher = more signal, called active from +8 up or from −8 down
[12] = small-molecule binders of probe aLefty1, primary screen, biochemical, small-molecule microarray, 635/667 nm fluorescence (AID 1153); conditions: higher = more signal;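 further: score merges spot fluorescence with signal-to-noise ratio from the scanned slide images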
[13] = PSAC antagonists in infected red cells, primary screen, cell-based, P. falciparum Indochina, OD700, 1 h (AID 1154); conditions: P. falciparum Indochina infected RBC osmotic lysis, higher = more signal, called active from +8 up or from −8 down
[14] = PSAC antagonists in infected red cells, primary screen, cell-based, P. falciparum Indochina, OD700, 2 h (AID 1155);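 further: lysis reports solute entry through the parasite surface anion channel PSAC; channel blockers reduce lysis of infected cells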; conditions: P. falciparum Indochina infected erythrocytes, osmotic lysis OD700; higher = more signal, called active from +8 up or from −8 down
[15] = osmotic lysis modulators in infected erythrocytes, primary screen, PSAC antagonist project, cell-based, P. falciparum Indochina, OD700, 3 h (AID 1156); conditions: higher = more signal, called active from +8 up or from −8 down
[16] = PSAC antagonists in infected red cells, primary screen, cell-based, P. falciparum Indochina, OD700, 18 h (AID 1157); conditions: P. falciparum Indochina infected erythrocytes, osmotic lysis OD700, 18 h; higher = more signal, called active from +8 up or from −8 down
[17] = modulators of S6 phosphorylation in cells, primary screen, cell-based, A549, cytoblot, luminescence, serum-stimulated (AID 1158); conditions: A549 phospho-S6 cytoblot, 5 h, higher = more signal;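 further: serum-stimulated A549 lung adenocarcinoma cells; signal is phosphorylated S6 detected by cytoblot immunostaining with HRP secondary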
[18] = molecular target: NADPH oxidase 2 (Homo sapiens) (UniProt P04839); experiment: NOX2-dependent H2O2 signal modulators, primary screen, NOX inhibitor project, cell-based, HEK293-NOX2, PMA-stimulated, Amplex Red fluorescence (AID 1159); conditions: 45 min, higher = more signal, called active from +8 up or from −8 down; further: test concentration not given here
NADPH oxidase 2 (Homo sapiens), sequence (P04839 whole entry, looked up): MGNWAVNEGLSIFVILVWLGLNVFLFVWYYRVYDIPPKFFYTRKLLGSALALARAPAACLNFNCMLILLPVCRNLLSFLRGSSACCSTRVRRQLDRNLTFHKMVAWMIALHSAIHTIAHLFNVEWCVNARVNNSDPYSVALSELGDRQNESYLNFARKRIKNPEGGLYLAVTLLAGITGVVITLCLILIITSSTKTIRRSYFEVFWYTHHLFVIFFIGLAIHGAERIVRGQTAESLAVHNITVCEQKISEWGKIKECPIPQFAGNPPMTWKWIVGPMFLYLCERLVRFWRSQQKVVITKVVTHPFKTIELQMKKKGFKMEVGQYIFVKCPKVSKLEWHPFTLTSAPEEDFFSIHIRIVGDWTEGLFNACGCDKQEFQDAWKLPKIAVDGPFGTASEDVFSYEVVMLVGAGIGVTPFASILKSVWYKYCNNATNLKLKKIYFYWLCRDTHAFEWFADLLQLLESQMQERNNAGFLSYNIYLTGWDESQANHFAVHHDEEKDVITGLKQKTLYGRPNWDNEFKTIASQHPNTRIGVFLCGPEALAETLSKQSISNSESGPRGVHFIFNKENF

[19] = molecular target: NADPH oxidase 4 (Homo sapiens) (UniProt Q9NPH5); experiment: NOX4-dependent H2O2 signal modulators, primary screen, NOX inhibitor project, cell-based, HEK293-NOX4, tetracycline-induced, Amplex Red fluorescence (AID 1160); conditions: 45 min, higher = more signal, called active from +8 up or from −8 down
NADPH oxidase 4 (Homo sapiens), sequence (Q9NPH5 whole entry, looked up): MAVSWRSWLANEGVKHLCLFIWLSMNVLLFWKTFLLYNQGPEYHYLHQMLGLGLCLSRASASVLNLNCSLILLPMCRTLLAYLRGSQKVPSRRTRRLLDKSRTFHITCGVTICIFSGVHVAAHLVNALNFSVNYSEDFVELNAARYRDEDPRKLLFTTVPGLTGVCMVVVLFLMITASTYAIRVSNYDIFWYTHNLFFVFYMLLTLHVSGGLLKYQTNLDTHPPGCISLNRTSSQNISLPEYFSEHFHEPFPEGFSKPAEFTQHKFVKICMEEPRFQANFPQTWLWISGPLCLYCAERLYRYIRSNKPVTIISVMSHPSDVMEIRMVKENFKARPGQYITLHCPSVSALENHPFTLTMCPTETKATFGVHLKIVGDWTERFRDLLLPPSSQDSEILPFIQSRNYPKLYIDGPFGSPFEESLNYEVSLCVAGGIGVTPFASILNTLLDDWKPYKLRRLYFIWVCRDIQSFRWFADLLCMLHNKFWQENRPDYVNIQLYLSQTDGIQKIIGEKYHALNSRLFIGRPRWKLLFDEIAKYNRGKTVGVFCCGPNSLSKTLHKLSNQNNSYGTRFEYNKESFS

[20] = molecular target: NADPH oxidase 5 (Homo sapiens) (UniProt Q96PH1); experiment: NOX5-dependent H2O2 signal modulators, primary screen, NOX inhibitor project, cell-based, HEK293-NOX5, Amplex Red fluorescence (AID 1161); conditions: HEK293-NOX5, ionomycin, 45 min, higher = more signal
NADPH oxidase 5 (Homo sapiens), sequence (Q96PH1 whole entry, looked up): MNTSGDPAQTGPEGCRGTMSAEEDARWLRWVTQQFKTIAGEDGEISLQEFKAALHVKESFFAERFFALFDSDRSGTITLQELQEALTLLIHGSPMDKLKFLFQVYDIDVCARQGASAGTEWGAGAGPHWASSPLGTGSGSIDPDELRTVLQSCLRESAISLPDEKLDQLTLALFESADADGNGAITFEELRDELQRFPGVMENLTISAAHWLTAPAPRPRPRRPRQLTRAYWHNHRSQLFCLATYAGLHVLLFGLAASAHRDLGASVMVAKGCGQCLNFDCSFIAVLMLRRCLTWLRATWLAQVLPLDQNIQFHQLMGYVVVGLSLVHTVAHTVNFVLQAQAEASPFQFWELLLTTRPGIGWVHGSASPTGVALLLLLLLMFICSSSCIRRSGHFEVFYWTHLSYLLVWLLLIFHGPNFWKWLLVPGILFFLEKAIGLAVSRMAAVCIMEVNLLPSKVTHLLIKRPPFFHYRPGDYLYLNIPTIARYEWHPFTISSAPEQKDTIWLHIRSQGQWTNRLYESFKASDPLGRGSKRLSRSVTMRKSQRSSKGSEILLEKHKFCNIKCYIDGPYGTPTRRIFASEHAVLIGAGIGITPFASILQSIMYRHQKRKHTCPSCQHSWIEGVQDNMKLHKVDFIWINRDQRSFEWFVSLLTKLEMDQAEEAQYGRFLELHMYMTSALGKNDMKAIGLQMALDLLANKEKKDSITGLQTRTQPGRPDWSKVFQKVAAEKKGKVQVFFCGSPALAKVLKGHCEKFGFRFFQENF

Structure (SMILES)	composite z-score [1]	z-score [2]	z-score [3]	z-score [4]	z-score [5]	composite z-score [6]	composite z-score [7]	composite z-score (Torsin-1A (Homo sapiens) [8])	composite z-score (Torsin-1A (Homo sapiens) [9])	composite z-score [10]	z-score [11]	composite z-score [12]	z-score [13]	z-score [14]	z-score [15]	z-score [16]	z-score [17]	z-score [18]	z-score [19]	z-score [20]
CC(C)(C)OC(=O)CC[C@@]1(C(=O)N2CCCCC2)N=C(c2ccc(OCCCO)cc2)O[C@@H]1c1ccccc1	0.94	-2.99 (inactive)	-0.34 (inactive)	1.66 (inactive)	0.127 (inactive)	1.82	0.283	0.766	0.912	-0.45	-0.56 (inactive)	0.349	26.6 (active)	19.2 (active)	1.79 (inactive)	2.14 (inactive)	-0.354	-2.08 (inactive)	1.7 (inactive)	0.0911
COc1ccc(C#Cc2ccc3c(c2)[C@]2(C(=O)N3)[C@H](c3ccc(O)cc3)N3[C@H](c4ccccc4)[C@H](c4ccccc4)OC(=O)[C@H]3[C@@H]2C(=O)N2CCc3cc(OC)c(OC)cc3C2)cc1	0.636	-0.678 (inactive)	-0.0604 (inactive)	0.155 (inactive)	0.102 (inactive)	1.13	-0.0521	0.135	0.0243	1.78	-0.291 (inactive)	0.156	0.276 (inactive)	0.312 (inactive)	-0.205 (inactive)	0.196 (inactive)	-0.0494	1.12 (inactive)	0.579 (inactive)	-0.568
CCCC=C(CCC)[C@@H](NC(=O)OCC(C)C)c1ccccc1	1.33	-3.28 (inactive)	0.173 (inactive)	0.766 (inactive)	1.43 (inactive)	0.576	0.613	0.0387	-0.0475	0.661	-1.93 (inactive)	2.47	-0.725 (inactive)	-0.732 (inactive)	0.455 (inactive)	-1.61 (inactive)	1.44	-4.11 (inactive)	-3.58 (inactive)	-2.7
C#CCN1[C@@H](Cc2ccc(O)cc2)C(=O)O[C@H](Cc2ccccc2)[C@@H]1/C=C/C1CC1	0.0515	-4.07 (inactive)	1.75 (inactive)	15.1 (active)	1.42 (inactive)	-0.196	-0.224	0.161	0.364	0.284	-0.332 (inactive)	-0.196	2.45 (inactive)	0.0937 (inactive)	-1.15 (inactive)	0.0357 (inactive)	-0.663	-0.759 (inactive)	-0.462 (inactive)	-1.54
O=C1NC(=O)C2C1C=CC(C(O)c1ccc(I)cc1)N2Nc1ccccn1 (stereo not given)	-0.0488	0.886 (inactive)	-0.833 (inactive)	0.636 (inactive)	0.0542 (inactive)	0.242	-0.0216	0.282	0.239	-0.0484	-1.29 (inactive)	0.0701	1.41 (inactive)	0.698 (inactive)	0.0388 (inactive)	0.729 (inactive)	-0.779	-1.16 (inactive)	-2.82 (inactive)	-2.2
C[N+](C)(C)CCCC[C@@H]1NC(=O)[C@H]2C[C@@H](C(=O)NCCCCCCNC(=O)CS)[C@@H](c3ccc(O)cc3)N2C1=O	-0.195	-0.798 (inactive)	-0.15 (inactive)	-0.947 (inactive)	-0.549 (inactive)	-1.48	-0.024	2.12	1.3	0.801	-0.265 (inactive)	-0.299	1.24 (inactive)	0.193 (inactive)	1.12 (inactive)	0.0061 (inactive)	-0.409	0.518 (inactive)	0.507 (inactive)	0.936
CCCC1(C(=O)OC)C=C2C(=C(c3ccccc3)C(=O)C2C)CN1 (stereo not given)	0.256	-0.752 (inactive)	0.153 (inactive)	-0.375 (inactive)	0.966 (inactive)	0.312	0.27	0.52	0.0656	-0.599	-1.23 (inactive)	0.51	2.2 (inactive)	0.194 (inactive)	0.923 (inactive)	0.324 (inactive)	-0.267	-0.2 (inactive)	-2.64 (inactive)	-2.63
CC(C)[C@@H](C(=O)O)n1cc(C2(O)CCCCC2)nn1	0.265	-0.671 (inactive)	-0.78 (inactive)	-0.23 (inactive)	-0.669 (inactive)	0.306	-0.101	-0.0244	0.404	0.151	-0.0464 (inactive)	-0.188	-0.477 (inactive)	-0.436 (inactive)	-2.15 (inactive)	-0.89 (inactive)	0.0556	-1.09 (inactive)	-0.176 (inactive)	-0.658
COCCOC(=O)N1C(=O)[C@@]2(c3cc(C#CC4=CCCCC4)ccc31)[C@H](C(N)=O)[C@H]1C(=O)O[C@H](c3ccccc3)[C@H](c3ccccc3)N1[C@@H]2c1ccc(O)cc1	0.838	-4.06 (inactive)	-1.29 (inactive)	-0.931 (inactive)	-0.438 (inactive)	1.14	-0.0736	1.03	0.931	1.08	1.04 (inactive)	0.148	1.19 (inactive)	-0.933 (inactive)	0.161 (inactive)	-1.13 (inactive)	2.41	1.11 (inactive)	0.563 (inactive)	2.76
